Platelet DG rel: modulates dense granule release in human platelets; human platelet-rich plasma, SFLLRN dense granule ATP release, luminescence; inhibition, %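 (compounds screened at 7.5 µM in platelet-rich plasma)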; hit rate 0.22% among 300,000; AID 1663;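 active = mean replicate score, as percent of positive control, at or above 50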
Wee1 degr inh: blocks degradation of human Wee1 kinase; AID 1321; HeLa Luc-Wee1K328M stability, luciferase luminescence; 100% = proteasome inhibitor MG132 effect; hit rate 1.2% among 220,000; reporter increase, % at 5 µM;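 active = activation above the mean of all tested compounds plus 3 SD, set per screening run, cut at about 8.8% in these data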;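 also: cells exposed to compound for 20 h before luminescence read; 0% = DMSO alone and 100% = MG132 at 30 µM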
Target sequence (P30291 whole entry K328M): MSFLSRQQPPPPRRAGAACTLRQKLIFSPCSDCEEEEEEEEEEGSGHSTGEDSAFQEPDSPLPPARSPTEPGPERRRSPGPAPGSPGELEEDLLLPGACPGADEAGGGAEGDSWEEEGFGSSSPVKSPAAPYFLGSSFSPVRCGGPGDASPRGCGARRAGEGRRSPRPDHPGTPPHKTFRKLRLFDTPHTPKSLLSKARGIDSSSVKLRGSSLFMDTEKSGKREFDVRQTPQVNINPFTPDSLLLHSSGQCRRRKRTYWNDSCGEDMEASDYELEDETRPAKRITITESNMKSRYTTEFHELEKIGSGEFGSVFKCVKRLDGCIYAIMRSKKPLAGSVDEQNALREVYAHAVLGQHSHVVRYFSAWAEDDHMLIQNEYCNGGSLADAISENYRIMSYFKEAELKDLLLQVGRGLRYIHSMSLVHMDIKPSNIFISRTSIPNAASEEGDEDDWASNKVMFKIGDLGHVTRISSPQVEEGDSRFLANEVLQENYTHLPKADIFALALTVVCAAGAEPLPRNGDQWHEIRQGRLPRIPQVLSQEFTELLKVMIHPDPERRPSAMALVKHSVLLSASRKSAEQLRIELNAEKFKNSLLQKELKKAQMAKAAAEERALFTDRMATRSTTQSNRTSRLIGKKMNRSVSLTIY
aSyn 5UTR inh: MLPCN primary screen, SNCA 5' untranslated region; alpha-synuclein 5'UTR reporter, inhibitor activity; inhibition, % (tested at 7.5 µM); hit rate 0.82% among 300,000; in the data active = inhibition above about 60%;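 also: H4 neuroglioblastoma cells stably carrying SNCA 5'UTR luciferase fusion; 0% = DMSO wells and 100% = positive control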
HIF act: HIF pathway transcriptional activation | AID 1910 | hit rate 0.32% among 300,000 | U2OS HRE-luciferase reporter, luminescence; normalized: DMSO 0%, desferrioxamine 100% | activation, % at 7.5 µM (by protocol);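 active = mean activation of at least 10% of the iron chelator positive control signal, with at least half of replicates also reaching 10%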
KLF5 inh: kruppel-like factor 5 inhibition; inhibition, % at 5 µM; AID 1700; DLD-1 KLF5 promoter-luciferase reporter, luminescence; hit rate 0.23% among 290,000;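 active = inhibition above a per-plate limit of that plate's mean compound inhibition plus 3 SD, cut at about 60% in these data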;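 also: 0% = DMSO wells and 100% = LY294002 at 200 µM; higher means less KLF5 promoter-driven luciferase light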
An asterisk follows results filed as active; · = no result shown. Only some compounds are listed: those with a hit (about 2.1% of all), similar ones and a draw of the others.

SMILES | Platelet DG rel | Wee1 degr inh | aSyn 5UTR inh | HIF act | KLF5 inh
CCOC(=O)c1oc2cc(OC(C)=O)ccc2c(=O)c1-c1ccc(OC)c(OC)c1 | -3.2 | 9.3* | 50.0 | -0.5 | -9.4
Cc1nn(C(C)C(=O)NCc2ccco2)c(C)c1[N+](=O)[O-] (centres undefined) | 3.8 | -1.3 | 4.3 | -0.3 | -2.4
COc1cccc(/C=N/NC(=O)c2cc3c(OC)cccc3[nH]2)c1O | 1.4 | 2.8 | 85.5* | 5.5 | -10.0
CCOc1ccc2nc(SC3CC(=O)N(c4cccc(OC)c4)C3=O)sc2c1 (centres undefined) | 6.5 | 9.1* | -58.6 | -0.2 | -62.5
CCOC(=O)C1CCN(C(=O)COC(=O)c2nn(C)c(=O)c3ccccc23)CC1 | 0.8 | · | 11.5 | 0.1 | ·
Nc1ccc(CCNc2ncnc3c2ncn3[C@@H]2O[C@H](CO)[C@@H](O)[C@H]2O)cc1 | 14.7 | · | 12.9 | -0.7 | ·
Cc1c(CC(=O)O)c(=O)oc2cc(OCc3ccc(Br)cc3)ccc12 | 2.5 | · | -27.0 | 0.7 | -18.8
CCN(CC(=O)Nc1ccccc1OC)C(=O)c1ccc(NS(=O)(=O)c2ccc(C(C)=O)cc2)cc1 | -0.6 | · | 4.1 | -0.1 | -20.4
CCCNC(=O)c1ccc2c(=O)c(O)c(-c3ccc(OC)cc3)[nH]c2c1 | -4.7 | · | 87.6* | 0.8 | ·
O=C(O)c1ccc2c(c1)CCC2 | -0.8 | 2.8 | 17.7 | -0.1 | -6.4
COc1ccc(NC(=O)C2CCN(S(=O)(=O)c3ccc4c(c3)CC(C)N4C(C)=O)CC2)cc1OC (centres undefined) | -3.5 | · | -9.5 | 677.6* | -18.7
CC(Oc1ccccc1)C(=O)N1CCN(c2ccc(N3CCCCC3)nn2)CC1 (centres undefined) | 2.6 | · | 3.0 | 0.2 | ·
Cc1cc(C)n(-c2nc3c(c(=O)[nH]c(=O)n3C)n2CC(O)COc2ccc(Cl)cc2Cl)n1 (centres undefined) | 0.6 | -1.3 | 73.2* | -0.8 | -18.6
COc1ccccc1NC(=O)c1ccc2[nH]c(C)c(C)c2c1 | -1.4 | · | -145.3 | 2.4 | -156.7
COc1ccc(NC(=O)CN(C)S(=O)(=O)c2ccc3c(c2)CC(C)N3C(C)=O)cc1OC (centres undefined) | 2.5 | · | 30.8 | -0.4 | -37.1
Cn1cnnc1SCC(=O)c1ccc(OC(F)F)cc1 | 1.3 | 1.8 | -30.4 | -0.7 | -1.2
Cc1cc([N+](=O)[O-])nn1Cc1ccc(C(=O)N/N=C/c2ccc(F)cc2)cc1 | 5.7 | 1.6 | -17.3 | -0.1 | -14.2
CCN1CCSc2ccc(C(=O)NCc3cc(Br)ccc3OC)cc21 | 1.9 | · | 9.2 | 2.4 | -7.6
CC1CCC(NC(=O)c2cc3c(s2)CS(=O)(=O)C3)CC1 (centres undefined) | · | -2.0 | · | · | -29.5
Cc1cccc(-c2noc(CN(C)S(=O)(=O)c3cc(Cl)ccc3Cl)n2)c1 | 6.7 | 1.1 | -2.4 | 167.5* | 0.9
COc1ccc(N(Cc2cc3cc(OC)ccc3[nH]c2=O)C(=O)C2CCCO2)cc1 (centres undefined) | 0.7 | 0.1 | 8.3 | 0.5 | 14.2
CCc1c(C)nc2cc(-c3cccc(Br)c3)[nH]n2c1=O | 5.0 | · | -199.0 | -4.8 | -152.1
O=C(Nc1nc2ccccc2n1CCN1CCOCC1)c1cn(-c2ccccc2)nc1-c1ccccc1 | 15.6 | 0.4 | 82.8* | 2.1 | -3.6
CN(Cc1cccs1)C(=O)CSc1nc(N)cc(N)n1 | -3.6 | -1.5 | 1.2 | 39.5* | -22.2
C/C=C/c1ccc(OCCCCOc2c(OC)cccc2OC)c(OC)c1 | 24.5 | 14.7* | 30.8 | 0.4 | 19.0
SMILES | Platelet DG rel | Wee1 degr inh | aSyn 5UTR inh | HIF act | KLF5 inh
COc1ccc(-c2cn3cc(C)ccc3n2)cc1OC | 17.5 | 10.0* | -19.1 | 1.2 | -176.2
CCCNC(=O)c1ccc2c(=O)c(O)c(-c3ccc(C)cc3)[nH]c2c1 | 12.0 | · | 68.6* | 2.0 | ·
CS(=O)(=O)c1sc(C#N)c2c1C(=O)CC(c1ccccc1)C2 (centres undefined) | -0.1 | 0.9 | 81.1* | -3.6 | -11.0
Cc1ccc(C(=O)Nc2ccc3ccccc3c2)cc1 | 19.4 | · | 66.0* | -2.5 | 71.6*
CNC(=O)Cn1nc(-c2ccc(Cl)cc2)c2ccccc2c1=O | 3.6 | · | -18.0 | -1.5 | 7.5
O=C1C2C3C=CC(C3)C2C(=O)N1/N=C/c1cn(Cc2ccccc2)c2ccccc12 (centres undefined) | 2.7 | 0.4 | 66.5* | -0.3 | -23.6
CCOCCCNC(=O)C1CCN(S(=O)(=O)CC)CC1 | -2.6 | 14.8* | 9.3 | -0.2 | -17.0
COc1ccc(Cc2nc(-c3ccc(NC(=O)c4cccnc4)cc3)no2)cc1 | -1.9 | 0.7 | 75.1* | 0.1 | -28.2
CC(=O)c1sc2nc(-c3cccs3)ccc2c1N | 0.8 | 1.6 | -272.1 | 1.4 | -27.3
Cc1c(C(=O)OCC2CCCO2)[nH]c2c1C(=O)CC(c1ccco1)C2 (centres undefined) | 0.1 | 6.2 | -45.8 | 2.1 | -14.0
COc1cc(C(c2sc3nc(C)nn3c2O)N2CCOCC2)cc(OC)c1OC (centres undefined) | 67.1* | 0.7 | 5.6 | -0.2 | -10.9
